Compounds without any hit were thinned out: in the full panel of roughly 79,000, 15% have a hit. The source made the active and inactive calls. Rule as the data show it: active = growth inhibition above about 70%; inactive = the rest.
Tests used:
[1] = NCI Yeast Anticancer Drug Screen. Data for the mec2-1 strain (AID 157); conditions: S. cerevisiae mec2-1 strain, hits give high values
Procedure, shortened: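 Readout is yeast growth inhibition, normalised to vehicle-treated controls, in the mec2-1 strain exposed to compound.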

[2] = NCI Yeast Anticancer Drug Screen. Data for the rad14 strain (AID 159);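 also: 0% = growth of vehicle-treated control cultures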; conditions: S. cerevisiae rad14 strain growth inhibition, hits give high values
Procedure, shortened: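 Inhibition of growth is reported for a repair-deficient yeast mutant following compound treatment, calculated relative to cultures that received vehicle.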

[3] = NCI Yeast Anticancer Drug Screen. Data for the sgs1 mgt1 strain (AID 161);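 also: 0% = growth of cultures given vehicle only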; conditions: S. cerevisiae sgs1 mgt1 strain, hits give high values
Procedure, shortened: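 Percent growth inhibition was derived by comparing compound-exposed mutant yeast with vehicle-exposed cultures. The strain carries alterations in DNA damage repair.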

[4] = NCI Yeast Anticancer Drug Screen. Data for the CLN2oe strain (AID 163);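 also: 0% = growth of vehicle-only control cultures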; conditions: S. cerevisiae CLN2oe strain, hits give high values
Procedure, shortened: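 Values reflect how much compound exposure reduced yeast growth, referenced to vehicle-exposed cells. Assay organism is a strain with a defined genetic change affecting cell-cycle control.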

[5] = NCI Yeast Anticancer Drug Screen. Data for the cln2 rad14 strain (AID 165);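 also: 0% = growth equal to vehicle treated cultures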; conditions: S. cerevisiae cln2 rad14 strain, hits give high values
Procedure, shortened: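 Relative to vehicle controls, growth inhibition of compound-treated cln2 rad14 yeast was recorded.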

[6] = NCI Yeast Anticancer Drug Screen. Data for the bub3 strain (AID 167); conditions: S. cerevisiae bub3 mutant strain, hits give high values
Procedure, shortened: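 Mutant yeast screening strain plus compound; vehicle-treated cultures serve as the 0% inhibition reference.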

[7] = NCI Yeast Anticancer Drug Screen. Data for the mlh1 strain (AID 171);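 also: 0% = growth of vehicle-treated control cultures of the same strain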; conditions: S. cerevisiae mlh1 strain growth inhibition, hits give high values
Procedure, shortened: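 Steps: expose the defined-mutant yeast strain to compound; expose a parallel culture to vehicle; measure growth; express compound effect as inhibition relative to the vehicle culture.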

[8] = NCI Yeast Anticancer Drug Screen. Data for the sgs1 strain (AID 173);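 also: 0% = growth of vehicle-only control cultures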; conditions: S. cerevisiae sgs1 mutant, hits give high values
Procedure, shortened: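 Treat defined-mutant yeast with compound; measure growth; calculate inhibition relative to vehicle-treated cells.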

[9] = NCI Yeast Anticancer Drug Screen. Data for the mlh1 rad18 strain (AID 175); conditions: S. cerevisiae mlh1 rad18 strain growth inhibition, hits give high values
Procedure, shortened: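 Test agents were incubated with a yeast strain of defined genotype (DNA damage repair defect). Inhibition of growth was derived by comparison with vehicle-exposed cultures.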

[10] = NCI Yeast Anticancer Drug Screen. Data for the rad52 strain (AID 147);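 also: 0% = growth of vehicle-treated control cultures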; conditions: S. cerevisiae rad52 mutant growth inhibition, hits give high values
Procedure, shortened: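 Screen used a yeast mutant impaired in DNA repair. After compound exposure, growth was measured. Values reflect inhibition compared with vehicle-treated cells.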

[11] = NCI Yeast Anticancer Drug Screen. Data for the wt1 strain (AID 149);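 also: 0% = growth of vehicle-treated wt1 cultures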; conditions: S. cerevisiae wt1 strain (SPY 50644) growth inhibition, hits give high values
Procedure, shortened: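 Each compound is tested on wt1 yeast and the loss of growth versus vehicle gives the inhibition value.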

[12] = NCI Yeast Anticancer Drug Screen. Data for the rad50EPP+ strain (AID 151);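 also: 0% = growth of vehicle-treated control cultures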; conditions: S. cerevisiae rad50 mutant strain, hits give high values
Procedure, shortened: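 Exposing the rad50EPP+ strain to each compound, growth was compared with vehicle-only cultures to give inhibition.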

[13] = NCI Yeast Anticancer Drug Screen. Data for the rad50 strain (AID 155);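 also: 0% = growth of vehicle-only cultures of the same strain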; conditions: S. cerevisiae rad50 strain growth inhibition, hits give high values
Procedure, shortened: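 Vehicle-treated cultures provide the reference for the growth inhibition reported for compound-exposed, repair-deficient yeast.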

[14] = NCI Yeast Anticancer Drug Screen. Data for the mgt1 strain (AID 153); conditions: S. cerevisiae mgt1 mutant growth inhibition, hits give high values
Procedure, shortened: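 Genetically defined yeast (mgt1) treated with compound; inhibition of growth expressed against vehicle-treated controls.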

[15] = NCI Yeast Anticancer Drug Screen. Data for the wt2 strain (AID 169); conditions: S. cerevisiae wt2 strain growth inhibition, hits give high values
Procedure, shortened: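 Values express reduction in yeast growth under compound treatment, referenced to vehicle-treated cells.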

[16] = NCI Yeast Anticancer Drug Screen. Data for the rad18 strain (AID 177); conditions: S. cerevisiae rad18 mutant growth inhibition, hits give high values
Procedure, shortened: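 A genetically defined yeast mutant impaired in DNA damage repair was treated with test compounds, then its growth was measured against cultures receiving vehicle alone.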

[17] = at 5.0 µM (retest, dose inferred, filed as 0.5)
[18] = at 50.0 µM (retest, dose inferred, filed as 5.0)

Measured: growth inhibition

c1ccc2c(c1)C(=NCCCN1CCCCCC1)c1cccn1-2
inactive: [2]; at 1.2 µM -15% | [2]; at 3.7 µM -3% | [2]; at 11.0 µM -2% | [2]; at 33.0 µM 4% | [3]; [17] 2% | [3]; [18] -7% | [4]; at 1.2 µM -10% | [4]; at 3.7 µM -15% | [4]; at 11.0 µM -23% | [4]; at 33.0 µM -18% | [5]; [17] -7% | [5]; [18] -5% | [5]; at 50.0 µM 61.4% | [6]; at 1.2 µM 0% | [6]; at 3.7 µM -4% | [6]; [17] 6% | [6]; at 11.0 µM 0% | [6]; at 33.0 µM 10% | [6]; [18] -3% | [7]; at 1.2 µM -2% | [7]; at 3.7 µM -2% | [7]; at 11.0 µM 0% | [7]; at 33.0 µM 4% | [8]; at 1.2 µM -4% | [8]; at 3.7 µM -2% | [8]; at 11.0 µM -1% | [8]; at 33.0 µM 4% | [9]; [17] -2% | [9]; [18] -2%
active: [1]; at 100.0 µM 98% | [2]; at 100.0 µM 98% | [3]; at 50.0 µM 84.5% | [4]; at 100.0 µM 93% | [6]; at 50.0 µM 94.9% | [6]; at 100.0 µM 97% | [7]; at 100.0 µM 96% | [8]; at 100.0 µM 96% | [9]; at 50.0 µM 89.8%

c1ccc2c(c1)sc1cc3ccncc3cc12
inactive: [10]; at 1.2 µM -2% | [10]; at 3.7 µM 7% | [10]; at 11.0 µM 17% | [11]; at 1.2 µM -7% | [11]; at 3.7 µM -4% | [11]; at 11.0 µM -9% | [11]; at 33.0 µM 17% | [12]; at 1.2 µM 7% | [12]; at 3.7 µM 21% | [12]; at 11.0 µM 63% | [13]; at 1.2 µM -6% | [13]; at 3.7 µM 7% | [13]; at 11.0 µM 29% | [1]; at 1.2 µM 1% | [1]; at 3.7 µM -1% | [1]; [17] 15% | [1]; at 11.0 µM 11% | [1]; at 33.0 µM 8% | [2]; at 1.2 µM 2% | [2]; at 3.7 µM 7% | [2]; at 11.0 µM 16% | [2]; at 33.0 µM 36% | [3]; [17] 12% | [4]; at 1.2 µM -2% | [4]; at 3.7 µM 0% | [4]; at 11.0 µM 7% | [4]; at 33.0 µM 26% | [5]; [17] 16% | [6]; at 1.2 µM -12% | [6]; at 3.7 µM -7% | [6]; [17] -4% | [6]; at 11.0 µM 0% | [6]; at 33.0 µM 19% | [7]; at 1.2 µM 6% | [7]; at 3.7 µM -6% | [7]; at 11.0 µM -1% | [7]; at 33.0 µM 19% | [8]; at 1.2 µM -2% | [8]; at 3.7 µM -7% | [8]; at 11.0 µM -7% | [8]; at 33.0 µM 34% | [9]; [17] 8%
active: [10]; at 33.0 µM 94% | [10]; at 100.0 µM 98% | [11]; at 100.0 µM 94% | [12]; at 33.0 µM 94% | [12]; at 100.0 µM 99% | [13]; [17] 93% | [13]; at 33.0 µM 89% | [13]; [18] 94% | [13]; at 50.0 µM 97.7% | [13]; at 100.0 µM 98% | [1]; [18] 96% | [1]; at 50.0 µM 98.2% | [1]; at 100.0 µM 89% | [2]; at 100.0 µM 97% | [3]; [18] 93% | [3]; at 50.0 µM 98.1% | [4]; at 100.0 µM 91% | [5]; [18] 96% | [5]; at 50.0 µM 96.2% | [6]; [18] 95% | [6]; at 50.0 µM 97.3% | [6]; at 100.0 µM 94% | [7]; at 100.0 µM 95% | [8]; at 100.0 µM 97% | [9]; [18] 94% | [9]; at 50.0 µM 97.4%

CC[n+]1ccc2c(C)c3[nH]c4ccc(O)cc4c3c(C)c2c1
inactive: [10]; at 1.2 µM 5% | [10]; at 3.7 µM 48% | [12]; at 1.2 µM 16% | [12]; at 3.7 µM 34% | [12]; at 11.0 µM 64% | [14]; at 1.2 µM -36% | [14]; at 3.7 µM -14% | [14]; at 11.0 µM -16% | [14]; at 33.0 µM -5% | [14]; at 100.0 µM 14% | [13]; at 1.2 µM -24% | [13]; at 3.7 µM 16% | [13]; [17] 58% | [13]; at 11.0 µM 65% | [1]; at 1.2 µM -15% | [1]; at 3.7 µM -1% | [1]; [17] 1% | [1]; at 11.0 µM 0% | [1]; at 33.0 µM 6% | [1]; [18] 16% | [1]; at 50.0 µM 59.5% | [1]; at 100.0 µM 24% | [2]; at 1.2 µM -22% | [2]; at 3.7 µM -10% | [2]; at 11.0 µM -23% | [2]; at 33.0 µM -20% | [2]; at 100.0 µM -10% | [3]; [17] 4% | [3]; [18] 31% | [3]; at 50.0 µM 9.25% | [4]; at 1.2 µM 5% | [4]; at 3.7 µM 17% | [4]; at 11.0 µM 36% | [4]; at 33.0 µM 26% | [4]; at 100.0 µM 41% | [5]; [17] 5% | [5]; [18] 23% | [5]; at 50.0 µM 9.35% | [6]; at 1.2 µM -19% | [6]; at 3.7 µM -16% | [6]; [17] -8% | [6]; at 11.0 µM -16% | [6]; at 33.0 µM 3% | [6]; [18] 28% | [6]; at 50.0 µM 5.2% | [6]; at 100.0 µM 15% | [15]; at 1.2 µM -5% | [15]; at 3.7 µM -6% | [15]; at 11.0 µM -3% | [15]; at 33.0 µM -1% | [15]; at 100.0 µM 13% | [7]; at 1.2 µM 0% | [7]; at 3.7 µM -16% | [7]; at 11.0 µM -18% | [7]; at 33.0 µM -4% | [7]; at 100.0 µM 10% | [8]; at 1.2 µM 9% | [8]; at 3.7 µM 38% | [8]; at 11.0 µM 43% | [8]; at 33.0 µM 0% | [8]; at 100.0 µM 46% | [9]; [17] 5% | [9]; [18] 30% | [9]; at 50.0 µM 65% | [16]; at 1.2 µM -23% | [16]; at 3.7 µM 2% | [16]; at 11.0 µM 23% | [16]; at 33.0 µM -6% | [16]; at 100.0 µM 6%
active: [10]; at 11.0 µM 70% | [10]; at 33.0 µM 90% | [10]; at 100.0 µM 92% | [12]; at 33.0 µM 85% | [12]; at 100.0 µM 90% | [13]; at 33.0 µM 86% | [13]; [18] 92% | [13]; at 50.0 µM 81.5% | [13]; at 100.0 µM 90%

From PubChem BioAssay (NCI)
